Five molecules from PubChem BioAssay can be followed below.

Test [1] is described as follows: small molecules captured by biotinylated probe aFSTL3 – biochemical, small-molecule microarray, fluorescence 635/667, stem cell growth factor project, primary screen (AID 1064).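 Also: measures binding of the biotinylated anti-FSTL3 antibody to printed compounds.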 The settings on record: higher = more signal.
Test [2] can be described thus: binders from COS7 lysate, DM2A8 probe, primary screen, torsin A project, cell lysate, small-molecule microarray, fluorescence 635/667 (AID 1065). The settings on record: higher = more signal, COS7 lysate expressing mutant human TOR1A.
The nature of test [3]: small molecules captured by biotinylated probe aFGF2 – biochemical, small-molecule microarray, fluorescence 635/667, stem cell growth factor project, primary screen (AID 1067).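 Also: measures binding of biotinylated aFGF2 protein to printed compounds on slides; z-score merges feature fluorescence and signal-to-noise across triplicate slides.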 The note with it: higher = more signal.
Test [4] can be described thus: small molecules captured by biotinylated probe aFGF10 – biochemical, small-molecule microarray, fluorescence 635/667, stem cell growth factor project, primary screen (AID 1071).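 Also: score merges 667 nm spot intensity and signal to noise from triplicate slides.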 The settings on record: higher = more signal.
Test [5] has as its target Neurogenic locus notch homolog protein 2 (Homo sapiens) (UniProt Q04721). Briefly: small molecules binding Notch2 protein – biochemical, small-molecule microarray, 635 nm fluorescence, stem cell growth factors, primary screen (AID 1073). The settings on record: higher = more signal.
Test [6] has as its target Pro-neuregulin-1, membrane-bound isoform (Homo sapiens) (UniProt Q02297). Briefly: small molecules binding neuregulin-1 protein – biochemical, small-molecule microarray, fluorescence 635/667, psychiatric disease protein project, primary screen (AID 1075).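 Also: score combines 667 nm spot fluorescence with signal to noise.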 The note with it: NRG1 binding, 635 nm fluorescence, higher = more signal.
Test [7] has as its system Neuregulin-1 EGF-like domain. The experiment in a line: small molecules binding NRG1 EGF domain – biochemical, small-molecule microarray, 635 nm fluorescence, primary screen (AID 1081).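 Also: binding of the protein to compounds printed on small-molecule microarray slides.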 The note with it: higher = more signal.
Test [8] in a line: FRG1 expression reporter modulators in myotubes – cell-based, C2C12 myotubes, firefly/Renilla luciferase, luminescence, FRG1 inhibition for FSHD, primary screen (AID 1084). The settings on record: FRG1 promoter luciferase, higher = more signal, called active from +8 up or from −8 down.
The nature of test [9]: small molecules captured by biotinylated probe aFST – biochemical, small-molecule microarray, fluorescence 635/667, stem cell growth factor project, primary screen (AID 1086).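 Also: score merges 667 nm fluorescence with signal-to-noise of each printed compound spot.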 The note with it: higher = more signal.
Test [10] in a line: binders of probe aHhip on microarray, primary screen, stem cell growth factor project, biochemical, small-molecule microarray, fluorescence 635/667 (AID 1087).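 Also: score merges spot fluorescence at 667nm with spot signal to noise ratio.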 The settings on record: higher = more signal.
In test [11] the test system is PRMT1 (protein arginine N-methyltransferase 1). The experiment in a line: small molecules binding arginine methyltransferase PRMT1 – biochemical, small-molecule microarray, 635 nm fluorescence, primary screen (AID 1088).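 Also: binding of Prmt1 protein to compounds spotted on small-molecule microarray slides.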 The note with it: higher = more signal.
A short description of test [12]: growth effects on S. cerevisiae YJM789 – YJM789 clinical isolate, OD600, 24 h, basal, primary screen (AID 1089).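 Also: growth of clinical yeast isolate S. cerevisiae YJM 789 seeded 1000 cells per well; test concentration not given here.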 The settings on record: higher = more signal, called active from +8 up or from −8 down.
Test [13] is described as follows: S. pombe growth modifiers, basal conditions – strain 972, OD600, 24 h, no modulator, primary screen (AID 1090).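 Also: basal condition with compound alone and no growth modifier present; test concentration not given here.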 The settings on record: S. pombe 972 growth, higher = more signal, called active from +8 up or from −8 down.
A short description of test [14]: budding yeast growth modifiers under rapamycin – strain BY4716, OD600, 96 h, primary screen (AID 1091). Also: test concentration not given here. The settings on record: S. cerevisiae BY4716 + rapamycin, higher = more signal, called active from +8 up or from −8 down.
The target of test [15] is Torsin-1A-interacting protein 2 (Homo sapiens) (UniProt Q8NFQ8). The experiment in a line: small molecules binding lysate-expressed LULL1 – cell lysate, human LULL1 lysate, 635/667 nm fluorescence, primary screen (AID 1092).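 Also: probe is lysate of COS7 cells overexpressing human LULL1; score merges per-feature 667 nm fluorescence with signal-to-noise.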 The settings on record: small-molecule microarray, hLULL1 lysate binding, 635 nm fluorescence; higher = more signal.
Test [16] is described as follows: optical density change of DRC41 E. coli – strain DRC41, OD650, 24 h, E. coli filamentation project, primary screen (AID 1093).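 Also: MC1000 strain lacking acrAB efflux and sulA so SOS filamentation is blocked; test concentration not given here.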 The note with it: E. coli DRC41 growth, higher = more signal, called active from +8 up or from −8 down.
A short description of test [17]: probe aLefty2 binding to arrayed compounds – biochemical, biotinylated probe, 635/667 nm fluorescence, primary screen (AID 1094).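 Also: score merges spot fluorescence near 667 nm with spot signal-to-noise ratio.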 The note with it: small-molecule microarray, higher = more signal.
Test [18] deals with Noggin (protein binding on small-molecule microarray). The experiment in a line: small molecules binding Noggin protein – biochemical, 635/667 nm fluorescence, primary screen (AID 1095).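 Also: score merges 667 nm feature fluorescence with signal to noise over triplicate slides.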 The note with it: 635 nm fluorescence, higher = more signal.
In test [19] the target is Neurogenic locus notch homolog protein 3 (Homo sapiens) (UniProt Q9UM47). Briefly: small molecules binding NOTCH3 protein – biochemical, 635/667 nm fluorescence, primary screen (AID 1096). The note with it: small-molecule microarray, 635 nm fluorescence, higher = more signal.
The nature of test [20]: probe aEGFR binding to arrayed compounds – biochemical, biotinylated probe, 635/667 nm fluorescence, primary screen (AID 1097).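 Also: probe is a biotinylated anti-EGFR antibody binding compounds printed on slides; score combines fluorescence near 667 nm and signal to noise of each spot.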 The settings on record: small-molecule microarray, higher = more signal.

SMILES strings stand for the structures. The source made the active and inactive calls.

Pro-neuregulin-1, membrane-bound isoform (Homo sapiens), sequence (Q02297 whole entry, looked up, the tested form may be a part, canonical isoform): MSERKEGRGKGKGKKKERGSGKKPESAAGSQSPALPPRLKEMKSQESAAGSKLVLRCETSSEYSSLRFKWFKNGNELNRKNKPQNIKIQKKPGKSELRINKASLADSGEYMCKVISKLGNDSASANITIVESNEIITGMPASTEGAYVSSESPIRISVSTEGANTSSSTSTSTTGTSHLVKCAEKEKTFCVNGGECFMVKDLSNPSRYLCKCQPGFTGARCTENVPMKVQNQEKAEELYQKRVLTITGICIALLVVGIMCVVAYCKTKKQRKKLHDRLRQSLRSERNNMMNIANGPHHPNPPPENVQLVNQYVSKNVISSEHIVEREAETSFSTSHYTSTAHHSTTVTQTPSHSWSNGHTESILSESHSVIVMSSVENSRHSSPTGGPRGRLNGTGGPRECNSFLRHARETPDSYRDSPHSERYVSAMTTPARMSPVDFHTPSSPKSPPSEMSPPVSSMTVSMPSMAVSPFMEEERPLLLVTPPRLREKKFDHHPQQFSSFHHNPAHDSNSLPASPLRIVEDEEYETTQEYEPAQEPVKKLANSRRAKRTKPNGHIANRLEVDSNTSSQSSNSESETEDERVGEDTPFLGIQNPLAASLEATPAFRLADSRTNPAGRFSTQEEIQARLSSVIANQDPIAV
Neurogenic locus notch homolog protein 2 (Homo sapiens), sequence (Q04721 whole entry, looked up, canonical isoform): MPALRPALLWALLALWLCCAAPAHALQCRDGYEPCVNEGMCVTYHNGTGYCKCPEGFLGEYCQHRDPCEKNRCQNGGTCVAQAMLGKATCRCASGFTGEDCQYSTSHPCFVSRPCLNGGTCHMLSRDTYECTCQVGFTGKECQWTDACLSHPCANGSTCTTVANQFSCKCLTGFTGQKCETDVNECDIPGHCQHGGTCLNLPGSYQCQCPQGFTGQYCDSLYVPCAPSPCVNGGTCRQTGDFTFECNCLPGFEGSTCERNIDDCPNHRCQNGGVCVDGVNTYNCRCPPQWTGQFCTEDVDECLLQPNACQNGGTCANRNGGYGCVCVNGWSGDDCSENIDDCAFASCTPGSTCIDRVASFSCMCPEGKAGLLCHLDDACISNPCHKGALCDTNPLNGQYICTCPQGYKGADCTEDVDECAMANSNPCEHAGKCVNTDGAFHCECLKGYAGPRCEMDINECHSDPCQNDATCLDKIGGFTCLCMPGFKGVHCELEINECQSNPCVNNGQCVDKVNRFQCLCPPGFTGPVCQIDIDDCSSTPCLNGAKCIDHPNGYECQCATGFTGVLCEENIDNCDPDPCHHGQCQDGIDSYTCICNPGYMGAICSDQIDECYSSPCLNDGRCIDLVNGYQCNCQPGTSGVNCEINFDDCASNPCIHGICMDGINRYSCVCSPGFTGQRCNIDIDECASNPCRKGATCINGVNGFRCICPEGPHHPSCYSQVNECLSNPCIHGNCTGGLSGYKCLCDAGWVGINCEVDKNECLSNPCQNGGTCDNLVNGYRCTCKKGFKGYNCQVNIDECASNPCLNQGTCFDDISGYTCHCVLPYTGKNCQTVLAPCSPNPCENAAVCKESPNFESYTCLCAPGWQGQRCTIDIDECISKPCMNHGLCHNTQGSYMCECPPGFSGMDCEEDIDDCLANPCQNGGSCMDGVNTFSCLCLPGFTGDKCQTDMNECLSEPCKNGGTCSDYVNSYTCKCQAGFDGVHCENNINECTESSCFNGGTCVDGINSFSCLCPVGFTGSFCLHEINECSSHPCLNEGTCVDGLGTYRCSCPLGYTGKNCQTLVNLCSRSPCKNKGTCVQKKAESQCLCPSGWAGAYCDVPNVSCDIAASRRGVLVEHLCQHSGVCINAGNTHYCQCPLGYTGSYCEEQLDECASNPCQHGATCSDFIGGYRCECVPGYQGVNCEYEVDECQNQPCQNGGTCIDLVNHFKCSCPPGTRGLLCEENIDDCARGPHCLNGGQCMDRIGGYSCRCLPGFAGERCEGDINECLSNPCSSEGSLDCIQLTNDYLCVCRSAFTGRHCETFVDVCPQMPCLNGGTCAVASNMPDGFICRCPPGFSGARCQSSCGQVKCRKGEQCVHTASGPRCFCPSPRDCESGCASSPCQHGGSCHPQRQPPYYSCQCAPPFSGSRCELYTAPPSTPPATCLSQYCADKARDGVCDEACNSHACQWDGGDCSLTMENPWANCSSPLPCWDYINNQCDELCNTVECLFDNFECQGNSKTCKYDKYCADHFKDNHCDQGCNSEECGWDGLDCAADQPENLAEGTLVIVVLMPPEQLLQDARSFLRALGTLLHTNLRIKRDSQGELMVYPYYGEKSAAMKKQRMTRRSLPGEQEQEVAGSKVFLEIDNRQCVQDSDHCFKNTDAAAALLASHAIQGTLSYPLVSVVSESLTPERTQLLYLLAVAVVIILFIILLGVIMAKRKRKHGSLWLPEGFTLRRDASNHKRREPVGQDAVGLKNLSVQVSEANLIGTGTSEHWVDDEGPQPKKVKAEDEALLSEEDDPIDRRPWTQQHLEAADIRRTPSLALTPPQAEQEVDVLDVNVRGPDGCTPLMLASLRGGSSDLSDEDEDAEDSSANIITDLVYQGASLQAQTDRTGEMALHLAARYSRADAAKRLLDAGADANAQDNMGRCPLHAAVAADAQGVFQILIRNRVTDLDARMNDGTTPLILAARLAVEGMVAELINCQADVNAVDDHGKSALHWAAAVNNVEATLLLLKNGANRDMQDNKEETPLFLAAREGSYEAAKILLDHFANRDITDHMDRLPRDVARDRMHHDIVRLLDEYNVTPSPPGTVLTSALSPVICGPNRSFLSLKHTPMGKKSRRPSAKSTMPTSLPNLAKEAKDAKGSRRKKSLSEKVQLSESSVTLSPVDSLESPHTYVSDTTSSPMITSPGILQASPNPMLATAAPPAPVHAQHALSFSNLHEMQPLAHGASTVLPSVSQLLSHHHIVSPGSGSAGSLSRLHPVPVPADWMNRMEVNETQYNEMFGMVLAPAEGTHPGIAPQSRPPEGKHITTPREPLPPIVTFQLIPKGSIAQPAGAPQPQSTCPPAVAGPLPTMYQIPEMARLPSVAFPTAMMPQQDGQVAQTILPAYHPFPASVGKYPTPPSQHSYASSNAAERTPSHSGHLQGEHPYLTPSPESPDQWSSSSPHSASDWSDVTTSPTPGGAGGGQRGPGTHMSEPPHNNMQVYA
Torsin-1A-interacting protein 2 (Homo sapiens), sequence (Q8NFQ8 whole entry, looked up): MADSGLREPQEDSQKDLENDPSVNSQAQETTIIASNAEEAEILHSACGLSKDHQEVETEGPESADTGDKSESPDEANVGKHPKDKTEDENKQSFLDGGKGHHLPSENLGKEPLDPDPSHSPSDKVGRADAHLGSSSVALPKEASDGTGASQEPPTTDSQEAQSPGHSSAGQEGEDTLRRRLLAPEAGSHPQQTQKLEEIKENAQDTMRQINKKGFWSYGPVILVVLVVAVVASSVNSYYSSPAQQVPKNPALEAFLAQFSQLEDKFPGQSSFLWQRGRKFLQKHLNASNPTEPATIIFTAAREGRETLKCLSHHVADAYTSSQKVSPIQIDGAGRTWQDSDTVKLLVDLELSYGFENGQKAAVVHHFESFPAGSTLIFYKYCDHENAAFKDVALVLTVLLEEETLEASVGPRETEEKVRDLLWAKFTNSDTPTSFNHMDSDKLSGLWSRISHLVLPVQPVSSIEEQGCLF

On to `CCCCCCc1nc(-c2ccc(-c3ccc(Cl)c(Cl)c3)o2)c(C)c2c1[Si](C(C)C)(C(C)C)OC2`, for which the composite z-score in test [1] is -0.495; in test [2], -0.866; in test [3] it was -0.144; in test [4], -0.475; in [5] it was -0.363; in test [6], 0.0643. Further, the composite z-score in [7] is -0.416; in test [9], -0.0878; in test [10] it was 0.0505; in [11], 0.337; in test [15], 0.703; in test [17], -0.259. Besides, the composite z-score was -0.123 in [18], -0.243 in test [19] and -0.233 in test [20]. Besides, the z-score in [8] is 0.333 (inactive); in test [12] it was -0.972 (inactive); in test [13], -3.62 (inactive); in [14] it was 0.0962 (inactive); in [16] it was -0.0336 (inactive).
Consider `O=c1cccc(-c2ccccc2Cl)o1`, for which the composite z-score in test [1] is -0.152; in test [2], -0.201; in test [3], -0.0621; in test [4] it was 0.366; in [5], 0.772; in test [6], -0.234. The composite z-score in test [7] is 0.311; in [9] it was 0.241; in test [10] it was -0.0047; in test [11], 0.023; in test [15], 0.551; in test [17], -0.127. Besides, the values for the composite z-score in test [18], in test [19] and in test [20] were 0.466, -0.691 and -0.139, respectively. The z-score was 1.17 (inactive) in test [8]; -0.871 (inactive) in test [12]; -0.463 (inactive) in [13]; 2.12 (inactive) in [14]; -0.252 (inactive) in test [16].
On to `CCCNC(=O)[C@@H]1c2ccccc2C(=O)N(Cc2ccccc2OC)[C@H]1c1ccc(CO)cc1`, for which the composite z-score in [1] was -0.148; in test [2] it was 1.34; in [3], -0.0058; in [4], 0.479; in test [5], 0.901; in [6] it was 1.66. Also, the composite z-score in [7] was 0.977; in test [9] it was 0.274; in test [10], -0.201; in [11] it was 0.286; in test [15] it was 3.06; in test [17] it was -0.139. The composite z-score in test [18] is 0.986; in test [19], 1.11; in test [20], -0.142. The z-score is -2.3 (inactive) in [8]; 0.105 (inactive) in test [12]; -0.19 (inactive) in [13]; 0.353 (inactive) in test [14]; 0.387 (inactive) in test [16].
`COC(=O)c1c(CC[C@@H](CO)NC(=O)N[C@H](Cc2ccccc2)Cn2cc(-c3ccccn3)nn2)oc(C(C)=O)c1C(=O)OC`: the composite z-score is -0.241 in test [1]; 0.0467 in [2]; -0.083 in test [3]; 0.19 in test [4]; -0.143 in [5]; 0.813 in [6]. Further, the composite z-score is 1.09 in test [7]; -0.217 in [9]; -0.271 in test [10]; 0.73 in [11]; 1.68 in [15]; -0.207 in test [17]. Moreover, the composite z-score is -0.151 in test [18], 0.0619 in test [19] and -0.096 in test [20]. Besides, the z-score in test [8] was -0.533 (inactive); in [12], -0.413 (inactive); in test [13], 0.0254 (inactive); in test [14] it was -0.398 (inactive); in test [16] it was -0.419 (inactive).
For `C=C(C(=O)CC[C@H](OC(C)=O)c1ccccc1OCCO)C(C)C`, the composite z-score in test [1] was -0.214; in [2], -1.03; in test [3], -0.0985; in test [4] it was 0.317; in test [5] it was -0.926; in test [6] it was -0.49. In addition, the composite z-score in test [7] was -0.862; in test [9] it was -0.327; in [10] it was 0.0854; in test [11], 0.316; in [15] it was -0.808; in [17] it was -0.232. Besides, the composite z-score was 0.657 in [18], 0.0937 in [19] and -0.188 in [20]. The z-score is -4.37 (inactive) in test [8]; -25 (active) in test [12]; -20.2 (active) in test [13]; -4.35 (inactive) in [14]; 0.43 (inactive) in test [16].
